These results are taken from PubChem BioAssay AID1456 (Vanderbilt High Throughput Screening Facility, 2008).

Among all 190,000 compounds or so, about 4,100 (2.2%) were called active. Many of the other results were omitted from the sample, so actives are more common in it than they were. Values without a mark were called inactive.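 The calls were made as follows: active = thallium flux slope and its plate-corrected score both differing from the plate sample mean at a set confidence after two filtering rounds, in either direction; inactive = the rest.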

Chain of Solute carrier family 12 member 5 (Homo sapiens) (Q9H2X9 whole entry, looked up): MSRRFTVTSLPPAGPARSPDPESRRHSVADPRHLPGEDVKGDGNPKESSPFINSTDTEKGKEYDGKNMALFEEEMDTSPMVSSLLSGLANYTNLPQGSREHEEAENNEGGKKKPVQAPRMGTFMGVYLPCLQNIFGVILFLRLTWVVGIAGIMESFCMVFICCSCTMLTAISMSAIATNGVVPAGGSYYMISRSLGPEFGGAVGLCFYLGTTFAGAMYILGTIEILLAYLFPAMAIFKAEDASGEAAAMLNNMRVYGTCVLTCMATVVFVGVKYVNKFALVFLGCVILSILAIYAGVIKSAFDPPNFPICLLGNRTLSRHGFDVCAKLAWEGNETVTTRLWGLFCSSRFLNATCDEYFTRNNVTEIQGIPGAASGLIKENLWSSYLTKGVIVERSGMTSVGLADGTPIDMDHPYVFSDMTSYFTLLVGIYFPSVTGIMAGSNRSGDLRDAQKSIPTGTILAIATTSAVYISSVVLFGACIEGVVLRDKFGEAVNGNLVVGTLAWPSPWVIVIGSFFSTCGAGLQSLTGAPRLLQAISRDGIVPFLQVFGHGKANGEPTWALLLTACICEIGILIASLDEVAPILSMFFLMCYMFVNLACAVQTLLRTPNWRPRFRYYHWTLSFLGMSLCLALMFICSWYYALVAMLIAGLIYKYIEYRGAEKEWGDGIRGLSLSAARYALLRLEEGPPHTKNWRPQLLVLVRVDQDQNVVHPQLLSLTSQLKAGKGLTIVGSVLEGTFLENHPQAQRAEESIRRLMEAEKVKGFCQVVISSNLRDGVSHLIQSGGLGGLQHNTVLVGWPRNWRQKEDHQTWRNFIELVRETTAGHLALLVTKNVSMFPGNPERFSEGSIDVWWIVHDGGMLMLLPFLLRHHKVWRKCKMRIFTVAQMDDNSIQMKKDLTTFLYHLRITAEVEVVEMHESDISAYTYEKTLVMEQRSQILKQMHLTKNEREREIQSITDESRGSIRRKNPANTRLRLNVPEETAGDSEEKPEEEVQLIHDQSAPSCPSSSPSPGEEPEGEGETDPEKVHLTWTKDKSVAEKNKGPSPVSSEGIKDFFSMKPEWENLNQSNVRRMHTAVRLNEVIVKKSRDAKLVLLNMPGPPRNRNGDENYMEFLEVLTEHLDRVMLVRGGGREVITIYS

This experiment has as its target Solute carrier family 12 member 5 (Homo sapiens) (UniProt Q9H2X9). The experiment in a line: KCC2 cotransporter modulators, thallium flux, primary screen, cell-based, HEK293 KCC2, FluoZin-2 fluorescence, MLSMR (AID 1456).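 Also: slope of fluorescence scaled to starting intensity during 10 to 20 s after thallium.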 Conditions: KCC2 cells, thallium flux FluoZin-2 fluorescence; at 10 µM.
As to `N#Cc1nc(Cc2cccc3ccccc23)oc1NCc1ccc2c(c1)OCO2`, the B-score of Tl+ flux slope (higher = more flux/activation; lower = inhibition) was -5.13 (active). Regarding `CCCOC(=O)CC1C(=O)NCCN1Cc1ccc(F)cc1` (stereo not drawn), the B-score of Tl+ flux slope (higher = more flux/activation; lower = inhibition) was -4.12 (active). As for `S=c1nccc(-c2cc(Cl)sc2Cl)[nH]1`, the B-score of Tl+ flux slope (higher = more flux/activation; lower = inhibition) is 7.16 (active).

On to `C/C=C/C(=O)Nc1ccc(N2CCN(c3ccc(C(F)(F)F)cn3)CC2)nc1`, for which the B-score of Tl+ flux slope (higher = more flux/activation; lower = inhibition) is -0.115. The result for `COc1cc(C(=O)Nc2nccs2)cc(OC)c1OC` reads 0.128; that for `CCOCC(=O)Nc1sc2c(c1C(=O)OCC)CCCC2`, 0.549.

For `O=C(NCCc1ccccc1)Oc1ccc(Cl)cc1`, the B-score of Tl+ flux slope (higher = more flux/activation; lower = inhibition) is -2.47. As for `Cc1[nH]n(-c2ccccc2)c(=O)c1N=Nc1ccccc1C(=O)N1CCCCC1`, the B-score of Tl+ flux slope (higher = more flux/activation; lower = inhibition) is 5.68 (active). As for `Oc1ccc(-c2nnc(Nc3ccccc3)c3ccccc23)cc1`, the figure is -3.93.

As to `CCc1c(C)nc2c(-c3ccccc3)c(C)nn2c1Nc1ccc(NC(C)=O)cc1`, the B-score of Tl+ flux slope (higher = more flux/activation; lower = inhibition) was 0.635. The result for `Cc1nc(COc2cccc(Cl)c2)sc1C(=O)/C=C/N(C)C` reads -0.976.

As for `C=CCN(C(=O)Nc1ccc2c(c1)nc(C)n2C)c1ccccc1`, the B-score of Tl+ flux slope (higher = more flux/activation; lower = inhibition) was -0.205.

Consider `O=C(Nc1cccc(C(F)(F)F)c1)c1ccc(N2CCNCC2)c([N+](=O)[O-])c1`, for which the B-score of Tl+ flux slope (higher = more flux/activation; lower = inhibition) is 1.31. As for `Cc1oc(-c2ccccc2F)nc1CS(=O)(=O)CC(=O)NCCCN(C)C1CCCCC1`, the B-score of Tl+ flux slope (higher = more flux/activation; lower = inhibition) is -0.282. As for `O=C(Cc1ccccc1)Nc1c(Cl)ccc2nsnc12`, the figure is 0.0149.

For the compound `CN(c1ccccc1)c1ccc(/C=c2\s/c(=C(/C#N)C(=O)C(C)(C)C)n(Cc3ccco3)c2=O)cc1`, the B-score of Tl+ flux slope (higher = more flux/activation; lower = inhibition) was 0.174. The result for `O=C(CSc1nnnn1-c1ccc(O)cc1)c1ccc(F)cc1` reads -0.119; that for `COc1ccccc1-n1cnc2cc(C(=O)NCC3CCCO3)ccc21` (stereo not drawn), 0.84; that for `Cn1c(C(=O)NCCCN2CCN(c3cccc(Cl)c3)CC2)cc2c(=O)n(C)c3ccccc3c21`, 0.0429. For `Cc1occc1C(=O)NNC(=S)NCC(C)C`, the B-score of Tl+ flux slope (higher = more flux/activation; lower = inhibition) was -0.168. The result for `CSC1=N/C(=C\c2ccc3c(c2)OCO3)C(=O)S1` reads -0.302.

Turning to `CCCNc1c(N)c(=O)c1=O`, the B-score of Tl+ flux slope (higher = more flux/activation; lower = inhibition) was 0.441. Regarding `S=c1[nH]nc(Nc2ccccc2)s1`, the B-score of Tl+ flux slope (higher = more flux/activation; lower = inhibition) is -8.06 (active). For `CN(C(=O)CCn1c(=S)oc2ccccc21)C1CCCCC1`, the B-score of Tl+ flux slope (higher = more flux/activation; lower = inhibition) is 0.00441. On to `Cn1c(=O)c2c(nc(NCc3ccccc3)n2CC(N)=O)n(C)c1=O`, for which the B-score of Tl+ flux slope (higher = more flux/activation; lower = inhibition) was 0.178. As for `Cc1ccc(NNC(=O)C2CCC2)cc1C`, the figure is 0.435; as for `Cc1onc(-c2ccccc2)c1C(=O)NNC(=S)NC(=O)c1ccc(F)cc1`, 8.51 (active). The result for `N#Cc1ccccc1Sc1ccccc1C(=O)OCC(=O)NC1CCCCC1` reads -0.81; that for `CCC(O)CNc1nc(-n2nc(C)cc2C)nc2sc3c(c12)CC(C)(C)OC3` (stereo not drawn), -1.67; that for `Cc1cc(C)nc(SCC(=O)N(C)C)n1`, -0.609. `Cc1cc(C)c(C)c(S(=O)(=O)N[C@@H](C)C(=O)OC(C)C(=O)NC(N)=O)c1C` (stereo partly drawn): the B-score of Tl+ flux slope (higher = more flux/activation; lower = inhibition) was -0.78. Consider `COc1ccc(NS(=O)(=O)c2ccc(N3CCOCC3)c(NC(=O)c3ccccc3Br)c2)cc1`, for which the B-score of Tl+ flux slope (higher = more flux/activation; lower = inhibition) is -1.53.

For the compound `CCNC(=O)CCc1nc(-c2ccc(C)cc2)no1`, the B-score of Tl+ flux slope (higher = more flux/activation; lower = inhibition) is 0.371. Regarding `N#Cc1c2c(c(-c3ccccc3)[nH]c1=O)CCCC2`, the B-score of Tl+ flux slope (higher = more flux/activation; lower = inhibition) is -0.0377. As for `CCN(CC)S(=O)(=O)c1cccc(-c2n[nH]c(=S)n2/N=C/c2ccc(C(=O)OC)cc2)c1`, the figure is 2.87 (active); as for `Cc1ccc(NC(=S)NC(=O)c2ccc(-c3ccccc3)cc2)cc1`, 1.16; as for `O=C(CSc1cccc2cccnc12)N/N=C/c1cccnc1`, 30.2 (active).

For the compound `Cc1ccc(S(=O)(=O)/N=C(/NC(=S)Nc2c(C)n(C)n(-c3ccccc3)c2=O)c2ccccc2)cc1`, the B-score of Tl+ flux slope (higher = more flux/activation; lower = inhibition) is -0.219. As for `COc1ccc(C(=O)NN(C)c2nc(-c3ccccc3)cc(C)c2S(C)(=O)=O)cc1`, the figure is -2.92 (active); as for `S=C(NCc1ccc(Cl)cc1)NC1CCCCC1`, -1.07; as for `COC(=O)c1ccc(S(=O)(=O)NCc2ccccc2)n1C`, -0.343. As for `O=[N+]([O-])c1ccc(N=Cc2c(O)ccc3ccccc23)cc1`, the figure is -0.766; as for `O=C(Nn1c(SCc2ccc([N+](=O)[O-])cc2)nc2ccccc2c1=O)c1ccc(F)cc1`, 0.0971; as for `O=C(CN(c1cccc(Cl)c1)S(=O)(=O)c1ccccc1)NN=C1CCCC1`, 3.73 (active). As for `Cc1ccc(C(=O)NNc2ncnc3ccccc23)cc1`, the figure is 0.377; as for `COc1ccc2cc(CCl)c(Cl)nc2c1`, 0.0416; as for `COc1cc(SC#N)ccc1N=Cc1c(C)[nH]n(-c2ccc(C)cc2)c1=O`, 0.0406. Regarding `CN(C)S(=O)(=O)c1ccc(Cl)c(NC(=O)COC(=O)CC(NC(N)=O)c2ccc(Cl)cc2)c1` (stereo not drawn), the B-score of Tl+ flux slope (higher = more flux/activation; lower = inhibition) is -0.372.
